In the supplement of paper PMC6763611 one finds growth inhibition data, which are given here for 39 molecules.

The first assay has as its system Plasmodium falciparum NF54. Briefly: growth inhibition relative to untreated control; higher = more inhibition. The settings on record: 1 µM; MM + chorismate end-products (CM screening medium); 72 h. In short, it runs like this:
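Ring-stage P. falciparum NF54 parasites at 1% hematocrit and 1% parasitemia were dispensed at 100 μL/well into dark 96-well half-area plates and given a single dose of test compound at 5 μM or 1 μM for 72 h at 37 °C. Incubation took place in minimal RPMI, either alone or supplemented with the chorismate end-products folate (2.2 μM), pABA (7.3 μM), pHBA (7.3 μM), tyrosine (111 μM), phenylalanine (90 μM) and tryptophan. Growth inhibition was determined with SYBR Green relative to untreated wells, using uninfected erythrocytes for background.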
For `O=C1Nc2ccc(Br)cc2C12NCCc1c2[nH]c2ccccc12` (stereo not drawn), the growth inhibition was found to be 97.4%.
The same measure, in the same setting: as for `CCOc1ccc(-c2nc(CNCCc3ccc(F)cc3)cs2)cc1`, the figure is 2.22%; as for `Nc1ncc(-c2ccc(C(F)(F)F)nc2)cc1-c1ccc(C(F)(F)F)nc1`, 66.1%.
Same read-out and setting: as for `FC(F)(F)c1ccc(N(c2cccnc2)C2CCN(c3ccc(C(F)(F)F)cn3)CC2)cc1`, the figure is 60.2%; as for `Cc1cc(C)cc(COc2ccc3c(C)c(CCC(=O)O)c(=O)oc3c2C)c1`, 22.5%.
As to `CO[C@@H](C(=O)N1Cc2[nH]nc(NC(=O)c3ccc(N4CCN(C)CC4)cc3)c2C1)c1ccccc1`, the growth inhibition amounted to 45.1%.
The same measure, in the same setting: as for `Cc1ccc(S(=O)(=O)N2CCN(C(=O)c3cc(-c4ccccc4)n[nH]3)CC2)cc1`, the figure is 94.2%; as for `NS(=O)(=O)c1cccc(-c2ccc3ncc(N4CCOCC4)nc3c2)c1`, 47%; as for `FC(F)(F)c1cc(NCCc2ccccc2)nc(-c2ccccn2)n1`, 37.2%.
`O=C1[C@@H](Oc2ccccc2)[C@@H](c2ccc(Cl)cc2)N1CCn1cnc2c(NCc3ccccc3)ncnc21`: the growth inhibition was under 0%.
The same measure, in the same setting: as for `Cc1cc2ccccc2n1CC(=O)N1CC(C(=O)N2CCCCC2)Oc2ccccc21` (stereo not drawn), the figure is 97.2%.
The same measure, in the same setting: as for `c1csc(-c2cnc3sc(NCC4CCOCC4)nn23)c1`, the figure is 60.9%; as for `COc1cncc(-c2cncc(N3CCN(c4ccncc4)CC3)n2)c1`, over 100%.
The same measure, in the same setting: as for `O=C(Nc1nnc(-c2ccc(Cl)s2)o1)c1ccc(Cl)s1`, the figure is 34.8%.
For `Cc1ccc(-c2nc(CN(Cc3ccccn3)C(C)C)cs2)o1`, the growth inhibition amounted to 47.7%.
Same read-out and setting: as for `CCOC(=O)c1cc(-c2csc(Nc3c(C)cc(C)cc3C)n2)on1`, the figure is 12.2%.
The same measure, in the same setting: as for `CCN(CC)S(=O)(=O)c1ccc(C(=O)Nc2cc(C)nn2-c2nc(C)c(C)c(=O)[nH]2)cc1`, the figure is 19.9%; as for `COc1ccccc1C(C)NCC(=O)Nc1cc(C(F)(F)F)ccc1Cl` (stereo not drawn), 86.1%.
Take `CCOC(=O)c1noc(N)c1-c1ccccc1`: the growth inhibition is 59.8%.
On the same count and under the same terms, as for `c1ccc(Oc2ccc(-c3cc(N4CCNCC4)[nH]n3)cc2)cc1`, the figure is 32.1%; as for `Cc1cc(NC(=O)c2ccc(Oc3ccc(Cl)cc3O)o2)no1`, 8.1%.
The same measure, in the same setting: as for `COc1cccc2c(C)nc(N=C(N)N)nc12`, the figure is 70.2%; as for `CS(=O)(=O)c1ccc(C(=O)N(CC2CCCO2)c2nc3ccccc3s2)cc1[N+](=O)[O-]` (stereo not drawn), under 0%.
The same measure, in the same setting: as for `CCCc1ccc(S(=O)(=O)Nc2ccc(CN3CCN(CC4CC4)CC3)cc2)cc1`, the figure is 7.84%.
Regarding `Nc1ncc(Br)cc1-c1nc2cc(Cl)cnc2[nH]1`, the growth inhibition was determined as 61.7%.
With `Cc1nc(-c2cccc(NCc3ccccc3)c2)[nH]c1C`, the growth inhibition was determined as 63.5%.
On the same count and under the same terms, as for `Clc1ccc(-n2cc(COc3ccnc4ccccc34)nn2)cc1`, the figure is 4.03%; as for `O=C(NCc1cc(Cl)cc(Cl)c1)c1c(C(F)(F)F)nc2ccccn12`, 2.45%.
Still for that read-out and setting: as for `COc1cc2ncnc(NC3CCN(Cc4ccccc4)CC3)c2cc1OC`, the figure is 98.1%; as for `COC(=O)c1ccc(F)cc1NS(=O)(=O)c1cccc(-c2cnn(Cc3ccccc3)c2)c1`, 33.2%.
As for `Nc1nccc2ccc(Oc3ccncc3)cc12`, the growth inhibition was determined as 73.9%.
Same read-out and setting: as for `c1ccc(-c2cc(N3CCCCC3)c3ccccc3n2)nc1`, the figure is 3.57%.
Still for that read-out and setting: as for `COC(=O)c1c(NC(=O)c2cc3ccccc3oc2=O)sc2c1CCN(Cc1ccccc1)C2`, the figure is under 0%; as for `CCC(Sc1nc2ccccc2o1)C(=O)Nc1nccs1` (stereo not drawn), 66.4%.
On to `COc1cccc(NC(=O)c2c(NC(=O)c3cccnc3)sc3c2CCC3)c1`, for which the growth inhibition amounted to 47.5%.
Still for that read-out and setting: as for `Cc1cc(C(=O)Nc2ccc(-c3ccccc3)cc2)no1`, the figure is 96.4%; as for `CC(C)n1nc(-c2cc3c(Cl)cccc3[nH]2)c2c(N)ncnc21`, 50.4%; as for `COc1ccc2nc(C)cc(OCC(=O)Nc3ccccc3OC)c2c1`, 11.7%.
The same measure, in the same setting: as for `CCCn1nnc(NC(=O)COc2ccc(C3CCCCC3)cc2)n1`, the figure is 6.74%.

Staying with this assay, now noted: 1 µM; minimal medium (MM); 72 h.
The molecule `O=C1Nc2ccc(Br)cc2C12NCCc1c2[nH]c2ccccc12` (stereo not drawn) gave a growth inhibition of 94.7%.
`CCOc1ccc(-c2nc(CNCCc3ccc(F)cc3)cs2)cc1` returned a growth inhibition of 38.5%.
Same read-out and setting: as for `Nc1ncc(-c2ccc(C(F)(F)F)nc2)cc1-c1ccc(C(F)(F)F)nc1`, the figure is 56.4%; as for `FC(F)(F)c1ccc(N(c2cccnc2)C2CCN(c3ccc(C(F)(F)F)cn3)CC2)cc1`, 38.4%.
Take `Cc1cc(C)cc(COc2ccc3c(C)c(CCC(=O)O)c(=O)oc3c2C)c1`: the growth inhibition is 15.7%.
Still for that read-out and setting: as for `CO[C@@H](C(=O)N1Cc2[nH]nc(NC(=O)c3ccc(N4CCN(C)CC4)cc3)c2C1)c1ccccc1`, the figure is 55.3%.
`Cc1ccc(S(=O)(=O)N2CCN(C(=O)c3cc(-c4ccccc4)n[nH]3)CC2)cc1` showed a growth inhibition of 87.1%.
On the same count and under the same terms, as for `NS(=O)(=O)c1cccc(-c2ccc3ncc(N4CCOCC4)nc3c2)c1`, the figure is 71%; as for `FC(F)(F)c1cc(NCCc2ccccc2)nc(-c2ccccn2)n1`, 0.647%; as for `O=C1[C@@H](Oc2ccccc2)[C@@H](c2ccc(Cl)cc2)N1CCn1cnc2c(NCc3ccccc3)ncnc21`, 22.4%.
`Cc1cc2ccccc2n1CC(=O)N1CC(C(=O)N2CCCCC2)Oc2ccccc21` (stereo not drawn): the growth inhibition amounted to 95.9%.
The same measure, in the same setting: as for `c1csc(-c2cnc3sc(NCC4CCOCC4)nn23)c1`, the figure is 68.8%; as for `COc1cncc(-c2cncc(N3CCN(c4ccncc4)CC3)n2)c1`, over 100%; as for `O=C(Nc1nnc(-c2ccc(Cl)s2)o1)c1ccc(Cl)s1`, 22.8%.
Molecule `Cc1ccc(-c2nc(CN(Cc3ccccn3)C(C)C)cs2)o1` had a growth inhibition of 20.3%.
`CCOC(=O)c1cc(-c2csc(Nc3c(C)cc(C)cc3C)n2)on1` came in with a growth inhibition of 20.5%.
On to `CCN(CC)S(=O)(=O)c1ccc(C(=O)Nc2cc(C)nn2-c2nc(C)c(C)c(=O)[nH]2)cc1`, for which the growth inhibition amounted to 10.2%.
Same read-out and setting: as for `COc1ccccc1C(C)NCC(=O)Nc1cc(C(F)(F)F)ccc1Cl` (stereo not drawn), the figure is 85.5%; as for `CCOC(=O)c1noc(N)c1-c1ccccc1`, 12.2%.
On the same count and under the same terms, as for `c1ccc(Oc2ccc(-c3cc(N4CCNCC4)[nH]n3)cc2)cc1`, the figure is 29.2%; as for `Cc1cc(NC(=O)c2ccc(Oc3ccc(Cl)cc3O)o2)no1`, 27.1%; as for `COc1cccc2c(C)nc(N=C(N)N)nc12`, 71.3%.
The same measure, in the same setting: as for `CS(=O)(=O)c1ccc(C(=O)N(CC2CCCO2)c2nc3ccccc3s2)cc1[N+](=O)[O-]` (stereo not drawn), the figure is 31.2%; as for `CCCc1ccc(S(=O)(=O)Nc2ccc(CN3CCN(CC4CC4)CC3)cc2)cc1`, 4.1%; as for `Nc1ncc(Br)cc1-c1nc2cc(Cl)cnc2[nH]1`, under 0%.
Consider `Cc1nc(-c2cccc(NCc3ccccc3)c2)[nH]c1C`, for which the growth inhibition was 35.9%.
Molecule `Clc1ccc(-n2cc(COc3ccnc4ccccc34)nn2)cc1` yielded a growth inhibition of under 0%.
Turning to `O=C(NCc1cc(Cl)cc(Cl)c1)c1c(C(F)(F)F)nc2ccccn12`, the growth inhibition was determined as 10.6%.
Same read-out and setting: as for `COc1cc2ncnc(NC3CCN(Cc4ccccc4)CC3)c2cc1OC`, the figure is 95.5%; as for `COC(=O)c1ccc(F)cc1NS(=O)(=O)c1cccc(-c2cnn(Cc3ccccc3)c2)c1`, 37.7%; as for `Nc1nccc2ccc(Oc3ccncc3)cc12`, 64%.
Still for that read-out and setting: as for `c1ccc(-c2cc(N3CCCCC3)c3ccccc3n2)nc1`, the figure is under 0%; as for `COC(=O)c1c(NC(=O)c2cc3ccccc3oc2=O)sc2c1CCN(Cc1ccccc1)C2`, 8.51%.
The molecule `CCC(Sc1nc2ccccc2o1)C(=O)Nc1nccs1` (stereo not drawn) came in with a growth inhibition of 33%.
The same measure, in the same setting: as for `COc1cccc(NC(=O)c2c(NC(=O)c3cccnc3)sc3c2CCC3)c1`, the figure is 9.66%.
Same read-out and setting: as for `Cc1cc(C(=O)Nc2ccc(-c3ccccc3)cc2)no1`, the figure is 91.1%.
Consider `CC(C)n1nc(-c2cc3c(Cl)cccc3[nH]2)c2c(N)ncnc21`, for which the growth inhibition amounted to 16%.
On the same count and under the same terms, as for `COc1ccc2nc(C)cc(OCC(=O)Nc3ccccc3OC)c2c1`, the figure is under 0%; as for `CCCn1nnc(NC(=O)COc2ccc(C3CCCCC3)cc2)n1`, under 0%.
